Results: PubChem BioAssay AID488890 (Southern Research Specialized Biocontainment Screening …, 2010)
“And” between values parts separate entries of the source, which are not always exact repeats. Equal values may be shown once. Hit rate of the full screen: of about 320,000 compounds, about 1,300 (0.41%) were called active. Inconclusive results (about 3%) are left out. The rule behind the calls is not given here. The list is a sample of the results. Potency and affinity values are given separately.

Test: growth inhibition of non-replicating M. tuberculosis (AID 488890);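 note: plate controls were DMSO cells for no effect and high antibiotic wells for full effect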
Conditions: Mycobacterium tuberculosis non-replicating, at 25 µM, stronger effect = higher value
In the case of `CCN(CC(=O)Nc1c(F)cccc1F)C(=O)CNC(=O)c1ccc2ccccc2c1`, the inhibition is reported as 18.6%. With `CN(C)S(=O)(=O)c1cccc(C(=O)NC(=S)N(CCC#N)Cc2cccnc2)c1` the inhibition was 42.5%. `COCC(=O)N1CCC(Oc2ccc(C(=O)N3CCCCCC3)cc2)CC1` showed an inhibition of -1.31%. For `COc1ccc(-c2sc3ccccc3c2-c2ccc(O)cc2)cc1`, the inhibition was 17.4%. With `COc1ccc(NC(=O)CN(C)S(=O)(=O)c2ccc3c(c2)CCCN3C(C)=O)cc1` the inhibition was -3.38%. `Cc1onc(C(=O)N2CCC(Cc3ccccc3)CC2)c1[N+](=O)[O-]` showed an inhibition of -6.71%. In the case of `CCOC(=O)CSc1nc2c(sc(=S)n2-c2ccc(CC)cc2)c(=O)[nH]1`, the inhibition is reported as 48.4%. `COc1ccc(NC(=O)CNc2ccccc2N2CCCC2=O)cc1S(=O)(=O)N1CCOCC1` showed an inhibition of 13.9%. `Cn1cccc1CC(=O)N/N=C/c1cc([N+](=O)[O-])ccc1Cl` showed an inhibition of 14.2%. With `Cc1[nH][nH]c(=O)c1C(c1ccc(-c2cccc(C(=O)O)c2)o1)c1c(C)[nH][nH]c1=O` the inhibition was -6.98%. `COC(=O)c1ccc(-c2ccc(C(c3c(C)[nH][nH]c3=O)c3c(C)[nH][nH]c3=O)o2)cc1` gave an inhibition of 36.5%. `Cc1c(NC(=S)NC(NC(=O)C(C)(C)C)C(Cl)(Cl)Cl)c(=O)n(-c2ccccc2)n1C` (centres undefined) showed an inhibition of 1.72%. `O=C1OCC(CO)(CO)N=C1NNc1ccccc1[N+](=O)[O-]` gave an inhibition of 4.31%. Work on `O=C(CN1CCOCC1)N/N=C/c1ccc(-c2cccc(Cl)c2Cl)o1` yielded an inhibition of 20.1%. For `Cc1ccc(C(=O)N/N=C\c2ccc(-c3ccc(Cl)c(Cl)c3)o2)cn1`, the inhibition was 16.6%. `CCC(=O)N/N=C/c1ccc(-c2ccc([N+](=O)[O-])cc2)o1` gave an inhibition of 74.5%. In the case of `O=C(CN1CCOCC1)N/N=C/c1ccc(-c2ccc(C(=O)O)cc2)o1`, the inhibition is reported as 2.35%. `Cc1ccc(C(=O)N/N=C/c2ccc(-c3cccc(Cl)c3)o2)cn1` gave an inhibition of -3.58%. `CC1(CC(=O)N/N=C/c2ccc(-c3ccc(Cl)cc3)o2)OCCO1` showed an inhibition of 69.5%. `CN(C)c1ccc(C(=O)N/N=C/C23CC[C@@H](O)CC2(O)CC[C@@H]2[C@@H]3CCC3(C)C(C4=CC(=O)OC4)CCC23O)cc1` (some centres undefined) showed an inhibition of -3.55%. Compound `CCOC(=O)c1cc(C)n(-n2cnnc2)c1C` has an inhibition of -3.13%. For `COc1ccc2c(c1)nc(SCC(=O)C(C)(C)C)n2C`, the inhibition was 7.17%. In the case of `N#CC(=NCc1cccnc1)C1=C(O)c2ccccc2C1=O`, the inhibition is reported as 16.1%. `COc1ccc(N=C(C)C2=C(O)c3ccccc3C2=O)cc1` showed an inhibition of 21%. Compound `COC(=O)C1=C(C)N(CCCC(=O)O)C(=O)NC1c1ccc(OC)cc1` (centres undefined) has an inhibition of -3.65%. `CCOc1ccc(N2CC(=O)N(c3ccc(OCC)cc3)CC2=O)cc1` gave an inhibition of 2.08%. With `CCOc1ccc(N2C(=O)CNC2=S)cc1` the inhibition was 27.5%. In the case of `CN(C(=O)c1ccccc1C(=O)OCC(=O)NCc1cccs1)C1CCCCC1`, the inhibition is reported as -0.2%. Work on `O=C(c1ccc(Br)o1)N1CCN(c2ccc(F)cc2)CC1` yielded an inhibition of 66.9%. `CN(C)C(=O)c1cccn1-c1ncc(C(F)(F)F)cc1Cl` showed an inhibition of -7.62%. In the case of `O=c1c2ccccc2nc(-c2ccccc2)n1-c1ccccc1O`, the inhibition is reported as 49.7%. In the case of `COc1ccccc1-n1c(-c2ccccc2Br)nc2ccccc2c1=O`, the inhibition is reported as 5.34%. `O=C(CCC(=O)N1CCN(c2ccc(F)cc2)CC1)c1ccc(Cl)cc1` gave an inhibition of 37.7%. `Cc1c(Cl)cccc1NC(=O)C1CCCN(S(C)(=O)=O)C1` (centres undefined) gave an inhibition of 1.51%. `Cc1ccc(S(=O)(=O)N2CCCCC2)cc1NC(=O)COC(=O)C1=COCCO1` gave an inhibition of -3.36%. With `CC(=O)c1c(O)cc(C(C)C)n(-c2ccccc2)c1=O` the inhibition was 6.76%. Work on `C=CCNC(=O)N[C@@H](CCSC)C(=O)OC` yielded an inhibition of -9.43%. Work on `O=C(COC(=O)c1n[nH]c2ccccc12)NCCc1ccc(Cl)cc1` yielded an inhibition of 18.4%. With `Cc1ccccc1NCc1nc2ccccc2n1C` the inhibition was 34.2%. `Cn1c(CNc2ccc(O)cc2)nc2ccccc21` showed an inhibition of 73.1%. With `CCCn1c(CNC(=O)Cc2ccccc2)nc2ccccc21` the inhibition was -2.66%. For `CCCn1c(CNc2ccc(Br)cc2)nc2ccccc21`, the inhibition was 66.1%. `COc1ccc(S(=O)(=O)N2CCC(C(=O)N3CCCCC3)CC2)cc1` gave an inhibition of -4.95%. In the case of `O=C(CNC(=O)c1cccs1)NCC(=O)OCc1ccccc1Br`, the inhibition is reported as 20.5%. Work on `Cc1ccc(S(=O)(=O)Nc2ccc(F)cc2)cc1C(=O)N1CCOCC1` yielded an inhibition of -12.4%. `COC(=O)c1cnn(-c2nc(OC)cc(OC)n2)c1C` showed an inhibition of -11.5%. In the case of `COc1cc(OC)nc(-n2ncc(OC)c(Br)c2=O)n1`, the inhibition is reported as -12%. With `COc1cc(C(=O)ON=C2C3CC4CC(C3)CC2C4)cc(OC)c1OC` the inhibition was 46.9%. `COc1ccc(-c2nc(CSCC(=O)N3CCN(C(=O)c4ccco4)CC3)c(C)o2)cc1OC` gave an inhibition of -16.5%. For `CCOC(=O)C1(CCOc2ccccc2)CCN(C(=O)CCSC)CC1`, the inhibition was 10.9%. `COc1cccc(/C=C2\SC(=S)N(CCCC(=O)N3CCCCC3)C2=O)c1` gave an inhibition of 79%. `O=C(CCN1C(=O)/C(=C\c2ccccc2Cl)SC1=S)N1CCN(c2ccccc2)CC1` gave an inhibition of 73.2%. With `COc1cccc(/C=C2/SC(=S)N(CCC(=O)N3CCOCC3)C2=O)c1` the inhibition was 46.5%. `CN1CCN(C(=O)CCN2C(=O)/C(=C/c3ccccc3Cl)SC2=S)CC1` showed an inhibition of 18.9%. `O=C(c1ccco1)N1CCN(C(=O)c2ccc(COc3ccc(Cl)cc3Cl)o2)CC1` showed an inhibition of 11.7%. In the case of `CS(=O)(=O)c1ccc2nc(NC(=O)CN3C(=O)C4CC=CCC4C3=O)sc2c1` (centres undefined), the inhibition is reported as -9.69%. Compound `COC(=O)c1ccc(N2NC(=O)/C(=C/c3cc(OC)c(OC)c(OC)c3)C2=O)cc1` has an inhibition of 13.4%. `C=CCn1c(O)c(N=NC(=O)c2ccc3c(c2)OCO3)c2ccccc21` gave an inhibition of 11.7%. Work on `Cc1cc(C)n2nc(CNS(=O)(=O)c3ccc(CC(C)C)cc3)nc2n1` yielded an inhibition of 7.85%. With `O=C(NC1CC1)C1CC(=O)N(C2CCCCC2)C1` (centres undefined) the inhibition was -5.51%. `CC(NC(=O)CSc1nnc(-c2cc3cc(Cl)ccc3o2)n1C)c1ccccc1` (centres undefined) gave an inhibition of 16.7%. With `CNC(C)C#Cc1ccc2c(=O)c3c(OC)cccc3oc2c1` (centres undefined) the inhibition was 42.6%. `CNC(C)C#Cc1ccc2oc3cccc(OC)c3c(=O)c2c1` (centres undefined) gave an inhibition of 57.7%. In the case of `CCOc1ccc(S(=O)(=O)N2CCC(C(=O)N3CCCCCC3)CC2)cc1C`, the inhibition is reported as 21.6%. `O=[N+]([O-])c1ccc(N2CCCCC2)cc1SCCO` gave an inhibition of 7.65%. For `CC(=O)Nc1ccc(NC(=O)c2ccc(CN3CCc4ccccc4C3)cc2)cc1`, the inhibition was 28.5%. Work on `CC(C)NC(=O)c1ccc(CN2CCc3ccccc3C2)cc1` yielded an inhibition of -40%. With `CCOC(=O)C1=C(C)Nc2sc(C(=O)c3ccc(OC)cc3)c(N)c2C1c1ccc(C(=O)OC)cc1` (centres undefined) the inhibition was 26.4%. `CCCCCC(=O)NC(=S)Nc1cccc(-c2nc3ncccc3o2)c1` gave an inhibition of -12.6%. `COC(=O)c1ccc(C)c(NC(=O)CSc2nc3[nH]c(=O)cc(O)c3s2)c1` showed an inhibition of 11.9%. `Nc1ccc(C(=O)OCC(=O)N2CCc3ccccc3C2)cc1[N+](=O)[O-]` showed an inhibition of 39%. `COc1cccc(C(=O)OCC(=O)N2CCc3ccccc3C2)c1` gave an inhibition of 43.9%. With `COc1cccc(-c2nc(-c3ccccc3)c(-c3ccccc3)[nH]2)c1OCC(=O)O` the inhibition was 4.59%. `O=[N+]([O-])c1cc(C(F)(F)F)ccc1NC1CCN(Cc2ccccc2)CC1` gave an inhibition of 52.5%. Work on `FC(F)Sc1ccc(-n2c(-c3ccc(Cl)cc3)c[n+]3c2CCC3)cc1` yielded an inhibition of -0.67%. In the case of `CCOc1ccc(C(=O)NCc2ccncc2)cc1OCC`, the inhibition is reported as -10.7%. With `NS(=O)(=O)c1ccc(OC(=O)CNC(=O)OCc2ccccc2)cc1` the inhibition was 6.9%. With `Cc1ccc(S(=O)(=O)N2CCN(C(=O)c3c(-c4ccccc4)noc3C)CC2)cc1C` the inhibition was 8.79%. `O=C(O)COc1ccc(Br)cc1CP(=O)(c1ccccc1)c1ccccc1` showed an inhibition of -5.1%. With `CCOC(=O)c1c(C)nn(-c2ncccc2NC(=O)NC(C)C)c1C` the inhibition was -15.3%. Compound `c1ccc(-c2cn(-c3ccccc3)c3[n+]2CCCS3)cc1` has an inhibition of -2.11%. With `Cc1ccc(-c2cn(-c3ccccc3)c3[n+]2CCCS3)cc1` the inhibition was 9.74% and -19.1%. Work on `CCn1cc(C(=O)NC(=S)Nc2ccccc2[N+](=O)[O-])cn1` yielded an inhibition of 26.2%. `COCCNC(=O)C(c1ccc(O)cc1)N(Cc1cccs1)C(=O)CCC(=O)Nc1ccccn1` (centres undefined) gave an inhibition of 7.81%. `CCn1c(SCc2ccc([N+](=O)[O-])cc2)nnc1C(C)NC(=O)c1ccccc1Br` (centres undefined) gave an inhibition of -7.9%. For `COc1ccc(CNC(=O)c2cc3c(C)nc4ccccc4c3o2)c(OC)c1`, the inhibition was 31.7%. `O=C(OCC1CC(c2ccccc2)=NO1)c1ccc(Cl)cc1` (centres undefined) gave an inhibition of 25.9%. In the case of `COC(=O)C1CC(c2ccc(Cl)cc2)=NO1` (centres undefined), the inhibition is reported as 10.9%. With `CC(NS(=O)(=O)c1ccc2c(c1)oc(=O)n2C)c1ccccc1` (centres undefined) the inhibition was -7.19%. Compound `CC1Oc2ccccc2N(CC(=O)NC2CCCCC2)C1=O` (centres undefined) has an inhibition of -12.6%. Compound `COc1ccc(S(=O)(=O)N=Nc2c(O)[nH]c3ccccc23)cc1` has an inhibition of 2.14%. `O=C(Nc1cccc(Br)c1)c1ccc(OC2CSC2)cc1` showed an inhibition of 79.7%. For `O=C(NCCNC(=O)c1cccc(O)c1)c1cccc(O)c1`, the inhibition was -13.5%. Compound `CCOC(=O)c1cc2c(C)[nH]c(C)c2cc(C(=O)OCC)c1=O` has an inhibition of -5.61%. Compound `CC(Oc1ccc(Cl)cc1Cl)C(=O)Nc1ccc(O)cc1` (centres undefined) has an inhibition of -1.96%. Compound `CC(=O)Nc1ccc(NC(=O)C(C)Oc2ccc(Cl)cc2Cl)cc1` (centres undefined) has an inhibition of 4.67%. With `CC(=O)c1cnc(Nc2nc(C)c3cc(C)c(C)cc3n2)nc1C` the inhibition was 16.2%. Work on `COc1ccc(-c2cc3ccccc3oc2=O)cc1` yielded an inhibition of 24.3%. Work on `O=c1oc2ccccc2cc1-c1nc(-c2ccccc2)no1` yielded an inhibition of -0.8%. Compound `COc1ccc(-c2nc3c(c(SCC(=O)N4CCOCC4)n2)COC(C)(C)C3)cc1` has an inhibition of -3.27%. Compound `CC1CCCCC1NC(=O)CN1C(=O)NC(C)(c2ccc(OC(F)F)cc2)C1=O` (centres undefined) has an inhibition of -1.28%. `CCn1nnnc1NC(=O)c1ccc2ccccc2c1` gave an inhibition of -1.96%. For `CCCn1nnnc1NC(=O)c1cc(Br)ccc1OC`, the inhibition was 66.1%. Compound `CCCCC(=O)Nc1nnnn1CCC` has an inhibition of 12.9%. For `CCCn1nnc(NC(=O)c2ccc3ccccc3c2)n1`, the inhibition was -1.15%. With `CCCn1nnnc1NC(=O)COc1ccc(Cl)c(C)c1` the inhibition was 74.2%. For `Cc1nnc(NC(=O)c2ccc3ccccc3c2)s1`, the inhibition was 9.74%. `Cc1ccccc1NC(=O)c1ccc2ccccc2c1` gave an inhibition of 40.9%. `CCCn1nnnc1NCc1ccc(Cl)cc1Cl` showed an inhibition of 1.4%.
